Sampled rows, rich in hits. Any-hit rate of the full collection: about 11%.
ERK AVP inh: blocks ERK signaling stimulated by vasopressin; HEK293-V1b, vasopressin-stimulated pERK AlphaScreen; Potency, µM (top dose mostly 57.5 µM), for the others: at the highest dose activity, negative = inhibition, hits mostly inhibitors; 72,000 tested, 0.99% active; further: nearly all actives have a fitted effect of over 55% in size
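Phosphorylated ERK1/2 detected via AlphaScreen bead proximity in lysates of V1b-expressing HEK293 cells given 25 nM vasopressin for 5 min after 30 min compound exposure (37 °C). AC50 from Hill equation; basal DMSO 0%, vasopressin 100%.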
HSD17B inh: HSD17B dehydrogenase inhibition; Q99714; recombinant HSD17B10, NADH fluorescence kinetic; Potency, µM (top dose mostly 57.1 µM), for inactives: top-dose activity change, negative = inhibition, hits mostly inhibitors; 75,000 tested, 7.6% active; AID 893;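 further: the protocol describes HADH2 (HSD17B10) and not the HSD17B4 of the title; nearly all actives have a fitted effect of over 70% in size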
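His-tagged E. coli-expressed HADH2 at 20 nM in 100 mM Tris-HCl pH 9.0 with 0.01 % Tween-20, preincubated 15 min with compound at room temperature. Reaction with 1 mM NAD+ and 90 uM beta-hydroxybutyryl coenzyme A; NADH fluorescence (360/450 nm) read kinetically over 4 min, last minus first point.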
HADH2 inhib: blocks human hydroxyacyl-CoA dehydrogenase type II. Q99714. recombinant HADH2, NADH fluorescence, beta-hydroxybutyryl-CoA. Potency, µM (titrated, usually from 57.1 µM), without a hit: at the top dose activity change, negative = inhibition, usual class: inhibitors. 73,000 tested, 3.4% active; further: nearly all actives have a fitted effect of over 60% in size
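NADH fluorescence (ex 360/em 450 nm) read every 30 s for 4 min; activity taken as last-minus-first time point difference. Enzyme 20 nM, NAD+ 1 mM, beta-hydroxybutyryl-CoA 90 uM, pH 9.0 Tris buffer.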
FLuc inh: firefly luciferase inhibition | P08659 | 72,000 tested, 2.2% active | Potency, µM (series often up to 57.1 µM), for inactives: at the top dose activity change, negative = inhibition, hits mostly inhibitors | purified firefly luciferase, luminescence, 8 min; further: nearly all actives have a fitted effect of over 40% in size
Target sequence (P08659 whole entry, looked up): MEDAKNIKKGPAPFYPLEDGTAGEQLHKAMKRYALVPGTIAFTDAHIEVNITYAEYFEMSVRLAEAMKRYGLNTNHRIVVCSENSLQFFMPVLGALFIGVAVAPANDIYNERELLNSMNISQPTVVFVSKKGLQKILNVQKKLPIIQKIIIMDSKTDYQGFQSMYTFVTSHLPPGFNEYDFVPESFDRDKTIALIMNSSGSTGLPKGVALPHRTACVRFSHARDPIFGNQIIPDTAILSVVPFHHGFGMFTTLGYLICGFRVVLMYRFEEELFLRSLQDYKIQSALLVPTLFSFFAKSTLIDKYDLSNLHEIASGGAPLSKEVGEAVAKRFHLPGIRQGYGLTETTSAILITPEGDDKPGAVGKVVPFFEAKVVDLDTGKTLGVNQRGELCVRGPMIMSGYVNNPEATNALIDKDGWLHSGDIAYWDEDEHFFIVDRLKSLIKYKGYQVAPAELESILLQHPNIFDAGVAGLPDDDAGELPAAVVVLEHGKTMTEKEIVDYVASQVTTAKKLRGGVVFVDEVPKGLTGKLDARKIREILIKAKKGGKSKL
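Luminescence read-out after 8 min at room temperature; enzyme reaction used luciferin plus 10 uM ATP (linear range) in imidazole buffer pH 7.2 with KCl, MgCl2, Tween 20 and BSA. Each sample was run as a titration.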
PK Bst: alters activity of Bacillus stearothermophilus pyruvate kinase. Potency, µM. 51,000 tested, 1.2% active. AID 361. purified pyruvate kinase, luminescence ATP production; ribose 5-phosphate activator present at AC10; in the data active means potency below about 11 µM; inconclusive means mostly about 12 µM to 25 µM;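 the screen sought inhibitors and activators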;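 further: scaled between full activation by ribose 5 phosphate and full inhibition by luteolin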
15-hLO inh: inhibitors of human 15-lipoxygenase (ALOX15); 74,000 tested, 1.4% active; Potency, µM (doses to about 57.1 µM), without a hit: at the top dose activity change, negative = inhibition, actives largely listed as inhibitors; purified 15hLO-1, xylenol orange hydroperoxide absorbance; P16050; further: nearly all actives have a fitted effect of over 55% in size
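Compounds were preincubated 15 min at room temperature with 40 nM purified human enzyme (25 mM Hepes pH 7.5, 0.01% Triton X-100); 50 uM arachidonic acid reacted 6 min. Fe-xylenol orange detection, 30 min, absorbance ratio 573/405 nm.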
* hit, by the source's call; i = inactive; u = inconclusive; x = no result shown; [ ] = another dose, or the depositor's remark. Unless noted, the call rests on the fitted dose curve; in most records, active means well fitted curve in the direction sought with a large enough effect; inconclusive means small, poorly fitted or top-dose-only effect, or another doubt; inactive means no such curve, though single readings can be large; an effect the other way counts as inactive or inconclusive. Unless noted, on the % scale 0 is the no-effect control and ±100 the full control effect; potency means the concentration at half of the fitted maximal effect.

SMILES | ERK AVP inh | HSD17B inh | HADH2 inhib | FLuc inh | PK Bst | 15-hLO inh
O=C1CC(c2ccccc2)Cc2nc(NCc3ccco3)ncc21 (configuration not stated) | u | 25µM* | 32µM* | 3.2µM* | 5.2* | 2%
Cc1c(-c2ccccc2)c(P(=O)(N2CCOCC2)N2CCOCC2)c2ccccn12 | -5% | 25µM* | 25µM* | -1% | >57 | 2%
Cc1cc(OCC(=O)N2CCOCC2)cc2oc(=O)c3ccccc3c12 | -19% | 16µM* | 4µM* | -1% | x | 3%
CC(=O)N1CCC2(CC1)C(C#N)=C(N)Oc1c2sc2nc(C)cc(C)c12 | 17% | -8% | -18% | -3% | >57 | u
COc1ccc(C2C(C(=O)NCCN3CCOCC3)c3ccccc3C(=O)N2C)cc1OC (configuration not stated) | -7% | 1% | -1% | 5% | >57 | 3%
CC(=O)c1ccc(OC2C=CC(c3ccc(Cl)cc3)OC2CO)cc1 (configuration not stated) | 3%[11.5 µM] | 4%[11.4 µM] | -1%[11.4 µM] | x | x | -3%[11.4 µM]
OB(O)c1csc2ccccc12 | -16% | 11% | -5% | x | x | 7%
COc1ccc(CNc2cc(-c3ccccc3Cl)ncn2)c(OC)c1 | 16µM* | 3% | 10% | -1%[2.29 µM] | x | -1%
CCOC(=O)N1CCC(NC(=O)c2ccc3c(c2)N(C)CCS3)CC1 | 15% | 32µM* | 159% | -1% | >57 | -27%
CC1(C)Oc2ccc3ccc(=O)oc3c2CC1O (configuration not stated) | 20% | 32µM* | x | x | x | -3%
COc1cc2c(cc1NC(=O)COC(=O)C1CC(=O)N(Cc3ccco3)C1)oc1ccccc12 (configuration not stated) | u | 25µM* | u | 2% | >57 | 0%
O=C(c1ccncc1)N1CCC2(CC1)CN(c1cccc(-c3ccccc3)c1)C2 | -28% | 25µM* | -23% | -3%[11.4 µM] | x | -4%
C[C@]12CC[C@H]3c4ccc(O)cc4CC[C@@H]3[C@H]1CC[C@@H]2OC(=O)CCc1ccccc1 | 10%[11.5 µM] | 19%[11.4 µM] | 12%[11.4 µM] | 2%[11.4 µM] | x | -11%[11.4 µM]
Cc1nc2ccccc2c2nc3ccccc3n12 | -29% | 32µM* | u | -1% | x | -24%
COc1ccc2nc(SCc3nc(N)nc(Nc4ccccc4)n3)[nH]c2c1 | u | -4% | -8% | 13µM* | x | -3%
Cc1ccc(C2CCN(C(=O)Nc3ccccc3)C2)cc1 (configuration not stated) | 17% | -2% | 3% | 25µM* | x | 1%
Cc1cccc(Cc2c(C)nc3c(C(=O)NCc4ccco4)cnn3c2C)c1 | -6% | 32µM* | 32µM* | 2% | >57 | -28%
CC(C)C[C@@H](CC(=O)N[C@@H](CCC(=O)O)CC(=O)O)NC(=O)[C@@H]1CCCC[C@H]1NC(=O)C[C@H](CCCN)NC(=O)C[C@H](CO)NC(=O)[C@@H]1CCCC[C@H]1N | x | x | 13% | x | x | x
Cc1cc(NCCCN2CCOCC2)n2nc(C)c(-c3ccccc3)c2n1 | -1% | -12% | 21% | -2% | >57 | 0%
CCc1cc2c(nc1CC)CCN(CC/C(C)=N/O[C@@H]1O[C@H](COC(C)=O)[C@H](OC(C)=O)[C@H](OC(C)=O)[C@H]1OC(C)=O)C2 | 11%[11.5 µM] | -4%[11.4 µM] | 9%[11.4 µM] | -1%[11.4 µM] | x | 2%[11.4 µM]
CCCCNc1cc(C(=O)O)cc(S(N)(=O)=O)c1Oc1ccccc1 | 12% | 25µM* | u | 2%[25.5 µM] | >26 | 7%
COc1cc2c(=O)n(CC3CCCO3)c(=O)n(CC(=O)Nc3ccc(F)cc3F)c2cc1OC (configuration not stated) | -23% | 32µM* | 5% | 1% | x | 1%
COc1ccc(-n2nc3cc(C)c(N)c(Br)c3n2)cc1 | 32µM* | 25µM* | 7.9µM* | 4µM* | 3.4* | 16µM*
CC(=O)Nc1nc(C=C(Cl)Cl)cs1 | 11% | u | 25µM* | -1% | x | -22%
OC[C@@H]1O[C@@H](n2cnc3cncnc32)[C@@H](O)[C@H]1O | 8% | 4% | 0% | 2% | x | -5%
c1ccc2[nH]c(-c3ccnc4ccccc34)nc2c1 | u | 32µM* | 25µM* | -13% | x | -18%
COc1ccc(OC)c2[nH]c(=O)c(CCNS(=O)(=O)c3ccc(C)cc3)cc12 | 14% | u | 1% | 4% | 2.3* | -10%
